From PubChem BioAssay (NCATS)
Results filed as inconclusive are left out. Active and inactive are the calls of the source. The call rests on the fitted dose curve; in most records, active means well fitted inhibition curve with a large enough effect; inconclusive means small, poorly fitted or top-dose-only effect; inactive means no such curve, though single readings can be large or run the other way.
Potency means the concentration at half of the fitted maximal effect.

Test: qHTS Screen of the MIPE 4.0 Collection Against Ewings Sarcoma (TC71) (AID 1259253); further: nearly all actives have a fitted effect of over 40% in size;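 on viability (% of DMSO): 100% = DMSO-treated cells and 0% = medium-only wells without cells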
Conditions: TC71 Ewing sarcoma viability, CellTiter-Glo, 48 h; series mostly up to 45.8 µM; viability (% of DMSO): at the top concentration
Source text: There is a large unmet medical need for treatments for Ewing sarcoma, a pediatric sarcoma. We sought to identify compounds that inhibited Ewing sarcoma cells in vitro with the goal to then test promising drugs in two drug combinations in vitro to look for synergistic drug combinations. Promising combinations would then proceed to additional validation, including in vivo testing.
Using the NCATS developed oncology compound library called the Mechanism of Interrogation Plate (MIPE), four Ewing sarcoma cell lines were evaluated (TC32, TC71, RDES, EW8). Compounds, in a 12-point titration series, were incubated with cells for 48 hours and the read out was cell viability (CellTiter-Glo from Promega). These initial experiments were used to select appropriate concentrations of each single agent for subsequent two-drug matrix combinations such that the concentrations in the matrices would span both activity and non-activity.
Cells, in the log phase of growth, were seeded in 5 uL of RPMI plus 5% FBS, […] L-glutamine, 100 U/ml penicillin and 100 ug/ml streptomycin into 1536-well solid-bottom white tissue culture treated Greiner Bio One Plates (789173-F) using a MultiDrop Combi (Thermofisher Scientific) dispenser and a small sterile cassette. One column was media alone to be used as a :"no cells" control. The plates were then covered with sterilized stainless steel gasketed lids from Kalypsys. After allowing cells to attach for 4 hours, 23 nL of test compound or control (negative control DMSO and positive control 9.2 uM Bortezomib-final) were added from a 1536-well polypropylene compound source plate to each well using a 1536 head pin tool from Kalypsys. Cells were then incubated for 48 hours at 37C, 95% relative humidity and 5% CO2. After 48 hours, plates were removed from the incubator and 3 uL of CellTiter-Glo (Promega) was added using an Aurora Flying Reagent Dispenser Bioraptor. Plates were incubated at room temperature for 10 minutes prior to reading the luminescence on the Viewlux (PerkinElmer). The relative luciferase units are used to calculate the percent activity using the activity of DMSO in the cells and no cells columns for normalization of no inhibition and full inhibition respectively.
In the case of `COc1ccc(C2CNC(=O)C2)cc1OC1CCCC1` (stereo not given), the “viability (% of DMSO)” value is reported as 109% (inactive).
With `CCOC(=O)C(C)(C)Oc1ccc(Cl)cc1` the “viability (% of DMSO)” value was 130% (inactive).
In the case of `Cn1ccc2cc3c(cc21)CCN3C(=O)Nc1cccnc1`, the Potency is reported as 23.5 µM (active).
With `CC(=O)OCC(CCn1cnc2cnc(N)nc21)COC(C)=O` the “viability (% of DMSO)” value was 121% (inactive).
With `O=C1Cc2cc(CCN3CCN(c4nsc5ccccc45)CC3)c(Cl)cc2N1` the Potency was 23.5 µM (active).
With `Clc1ccccc1C(c1ccccc1)(c1ccccc1)n1ccnc1` the Potency was 20.9 µM (active).
For `COc1ccc2[nH]cc(CCNC(C)=O)c2c1`, the Potency was 1.05 µM (active).
For `Cc1cc(C(C)(C)C)cc(C)c1CC1=NCCN1`, the “viability (% of DMSO)” value was 98.8% (inactive).
In the case of `Clc1ccc2c(c1)C(N1CCNCC1)=Nc1ccccc1O2`, the Potency is reported as 16.6 µM (active).
In the case of `CC[N+](CC)(CC)CCOc1cccc(OCC[N+](CC)(CC)CC)c1OCC[N+](CC)(CC)CC`, the “viability (% of DMSO)” value is reported as 122% (inactive).
In the case of `CCN1CCCC1CNC(=O)c1cc(S(=O)(=O)CC)c(N)cc1OC` (stereo not given), the “viability (% of DMSO)” value is reported as 109% (inactive).
With `COc1cc2nc(N(C)CCCNC(=O)C3CCCO3)nc(N)c2cc1OC` (stereo not given) the “viability (% of DMSO)” value was 97.9% (inactive).
In the case of `NC(=O)NO`, the Potency is reported as 5.9 µM (active).
In the case of `NC12CC3CC(CC(C3)C1)C2`, the Potency is reported as 26.4 µM (active).
For `O=C(CCCN1CCC(O)(c2ccc(Cl)cc2)CC1)c1ccc(F)cc1`, the Potency was 18.7 µM (active).
With `CC(C)(C)C(=O)Oc1ccc(S(=O)(=O)Nc2ccccc2C(=O)NCC(=O)O)cc1` the “viability (% of DMSO)” value was 132% (inactive).
In the case of `CC(COc1ccccc1)N(CCCl)Cc1ccccc1` (stereo not given), the “viability (% of DMSO)” value is reported as 81.2% (inactive).
In the case of `N[C@@H](Cc1c[nH]c2ccc(O)cc12)C(=O)O`, the “viability (% of DMSO)” value is reported as 106% (inactive).
With `Clc1ccc2nsnc2c1NC1=NCCN1` the “viability (% of DMSO)” value was 118% (inactive).
With `NS(=O)(=O)c1cc2c(cc1Cl)NCNS2(=O)=O` the “viability (% of DMSO)” value was 119% (inactive).
For `Fc1ccc([C@@H]2CCNC[C@H]2COc2ccc3c(c2)OCO3)cc1`, the Potency was 18.7 µM (active).
For `CCOC(=O)c1ncn2c1CN(C)C(=O)c1cc(F)ccc1-2`, the “viability (% of DMSO)” value was 124% (inactive).
In the case of `COc1cc2c(c(OC)c1OC)-c1ccc(OC)c(=O)cc1[C@@H](NC(C)=O)CC2`, the “viability (% of DMSO)” value is reported as 25.6% (inactive).
In the case of `CC#C[C@]1(O)CC[C@H]2[C@@H]3CCC4=CC(=O)CCC4=C3[C@@H](c3ccc(N(C)C)cc3)C[C@@]21C`, the Potency is reported as 0.264 µM (active).
For `CN1CCC(=C2c3ccccc3CC(=O)c3sccc32)CC1`, the Potency was 13.2 µM (active).
For `C[C@@H]1CC(=O)NN=C1c1ccc(NN=C(C#N)C#N)cc1`, the Potency was 29.6 µM (active).
For `CN(C)CCCN1c2ccccc2CCc2ccc(Cl)cc21`, the Potency was 0.743 µM (active).
In the case of `CN(C)C(=O)C(CCN1CCC(O)(c2ccc(Cl)cc2)CC1)(c1ccccc1)c1ccccc1`, the Potency is reported as 20.9 µM (active).
With `CN(C)C(=N)N=C(N)N` the “viability (% of DMSO)” value was 124% (inactive).
In the case of `CC1(C)O[C@H]2CC(=O)OC[C@]23[C@H]2CC[C@@]4(C)[C@H](c5ccoc5)OC(=O)[C@H]5O[C@]54[C@]2(C)C(=O)C[C@@H]13`, the “viability (% of DMSO)” value is reported as 118% (inactive).
For `Cc1ccccc1N1C(=O)c2cc(S(N)(=O)=O)c(Cl)cc2NC1C` (stereo not given), the “viability (% of DMSO)” value was 129% (inactive).
In the case of `CC[C@@]1(O)C(=O)OCc2c1cc1n(c2=O)Cc2cc3c(CN(C)C)c(O)ccc3nc2-1`, the Potency is reported as 0.0372 µM (active).
With `Cc1cn([C@H]2C=C[C@@H](CO)O2)c(=O)[nH]c1=O` the “viability (% of DMSO)” value was 108% [at 92.2 µM] (inactive).
For `COc1cc2nc(N3CCN(C(=O)C4COc5ccccc5O4)CC3)nc(N)c2cc1OC` (stereo not given), the Potency was 16.6 µM (active).
With `Cc1ccc(C(=O)Nc2ccc(S(=O)(=O)O)c3cc(S(=O)(=O)O)cc(S(=O)(=O)O)c23)cc1NC(=O)c1cccc(NC(=O)Nc2cccc(C(=O)Nc3cc(C(=O)Nc4ccc(S(=O)(=O)O)c5cc(S(=O)(=O)O)cc(S(=O)(=O)O)c45)ccc3C)c2)c1` the “viability (% of DMSO)” value was 126% (inactive).
For `NCCS(=O)(=O)O`, the “viability (% of DMSO)” value was 109% (inactive).
In the case of `Nc1c2c(nc3ccccc13)CCCC2`, the Potency is reported as 18.7 µM (active).
With `CN(Cc1cnc2nc(N)nc(N)c2n1)c1ccc(C(=O)N[C@@H](CCC(=O)O)C(=O)O)cc1` the Potency was 0.0148 µM (active).
In the case of `CCCNCC(O)COc1ccccc1C(=O)CCc1ccccc1` (stereo not given), the Potency is reported as 14.8 µM (active).
With `CS(=O)(=O)Nc1ccc([N+](=O)[O-])cc1Oc1ccccc1` the Potency was 16.6 µM (active).
